{"source": "PubChem BioAssay (EPA / NIEHS)", "note": "Results filed as inconclusive are left out. Active and inactive are the calls of the source. Rule for the calls: active = hit-call score of the fitted dose curve at least 0.9, where 1 is the maximum; inconclusive = response in the unintended direction; inactive = score below 0.9."}
{"read-out": "organic anion transporter (SLCO1B1), SLCO1B1 (gene 10599)", "experiment": "CLD_SLCO1B1_48hr: CellzDirect (CLD) Gene Expression Assay for organic anion transporter (SLCO1B1) at 48 hours (AID 2283707)", "experimental": "CLD_48hr is a cell-based, multiplexed-readout assay that uses hepatocyte, a human liver primary cell, with measurements taken at 48 hours after chemical dosing in a 96-well plate.CLD_SLCO1B1_48hr is one of 16 assay component(s) measured or calculated from the CLD_48hr assay. It is designed to make measurements of mRNA induction, a form of inducible reporter, as detected with chemiluminescence signals by Quantitative Nuclease Protection Assay (qNPA) technology.Data from the assay component CLD_SLCO1B1_48hr was analyzed at the endpoint, CLD_SLCO1B1_48hr, in the positive analysis fitting direction relative to DMSO as the negative control and baseline of activity. Using a type of inducible reporter, gain-of-signal activity can be used to understand changes in the reporter gene as they relate to the gene SLCO1B1. Furthermore, this assay endpoint can be referred to as a primary readout. To generalize the intended target to other relatable targets, this assay endpoint is annotated to the transporter intended target family, where subfamily is organic anion transporter.\nHuman hepatocyte cultures were treated daily for two consecutive days with fresh dosing solutions containing appropriate concentrations of the 320 ToxCast chemicals (chemical identities were blinded to CellzDirect and other ToxCast collaborators), vehicle control (0.2% DMSO), and positive control inducers as summarized in Table 1. Due to the large number of treatment groups and chemicals examined, the ToxCast chemicals were divided into two groups (spanning two independent cultures of hepatocytes from separate donor preparations (Hu778: ToxCast plates 1 and 2; Hu776: ToxCast plates 3 and 4). Each preparation of human hepatocyte cultures was treated with respective vehicle control, medium only control, set of six positive controls/reference chemicals for the five hepatic receptor pathways, and a subset of eight of the ToxCast chemicals (indoxacarb, pyrithiobac-sodium, norflurazon, cyhalofop-butyl, methomyl, thiram, acetochlor, and propiconazole). These replicate data, coupled with internal replicates designed within the blinded ToxCast chemical library, provided additional data to evaluate interindividual differences between hepatocyte preparations and their potential impact on chemical profiles.Cell morphology and integrity were evaluated using phase-contrast microscopy as an indicator of hepatocyte cell health (Tyson & Green, 1987). Cultures for each treatment group (i.e., media, vehicle [0.2% DMSO], positive control inducers [multiple concentrations], and the ToxCast chemicals [multiple concentrations]) were observed and cell morphology was assessed relative to vehicle control cultures at each harvest time point (0, 6, 24, or 48 h). […] Images were evaluated at the conclusion of the study to assess changes in cell integrity and account for the effects of chemical exposure on uncharacteristic changes in concentration-dependent gene expression profiles. The results from these determinations of apparent cytotoxicity were annotated (yes/no) alongside the corresponding qNPA data for reference.At the conclusion of each treatment period, hepatocyte cultures (96-well) were washed with 1 volume of HBSS, lysed by addition of 25 ul ArrayPlate lysis buffer (HTG, Tucson, AZ), and 70 ul/well of Denaturation Oil, denatured by incubation at 95C for 10 min, and frozen at approximately -70C until analysis by nuclease protection assay (qNPA) (Roberts et al., 2007). For qNPA analysis, cell lysates were thawed at 50C for approximately 30 min, qNPA probes were added, and samples were incubated at 95C for 10 min to begin the detection process by denaturing the target RNA, dissociating the duplexes and secondary structure hybridization. At the conclusion of the hybridization period, S1 nuclease reagent was added to each sample to digest all nonprotected nucleotides at 50C for 60-90 min. […]"}
{"smiles": "CCC(O)=C1C(=O)CC(C(=O)O)CC1=O", "note": "(stereo not drawn)", "outcome": "inactive"}
{"smiles": "COc1c(Cl)ccc(Cl)c1C(=O)O", "outcome": "inactive"}
{"smiles": "CCCOC(=O)c1ccc(C(=O)OCCC)nc1", "outcome": "inactive"}
{"smiles": "COC(=O)CSc1cc(N=c2sc(=O)n3n2CCCC3)c(F)cc1Cl", "outcome": "inactive"}
{"smiles": "COC(=O)c1cccc(C)c1S(=O)(=O)NC(=O)Nc1nc(OCC(F)(F)F)nc(N(C)C)n1", "outcome": "inactive"}
{"smiles": "COC(=O)c1ccccc1S(=O)(=O)NC(=O)Nc1nc(OC(F)F)cc(OC(F)F)n1", "outcome": "inactive"}
{"smiles": "CCCCC(CC)COC(=O)c1ccccc1C(=O)O", "note": "(stereo not drawn)", "outcome": "inactive"}
{"smiles": "CCC(C)OC(=O)N1CCCCC1CCO", "note": "(stereo not drawn)", "outcome": "inactive"}
{"smiles": "CCNc1nc(N)nc(Cl)n1", "outcome": "inactive"}
{"smiles": "CCSC(=O)N(CC(C)C)CC(C)C", "outcome": "inactive"}
{"smiles": "C#CCOC(=O)[C@@H](C)Oc1ccc(Oc2ncc(Cl)cc2F)cc1", "outcome": "inactive"}
{"smiles": "OB(O)O", "outcome": "inactive"}
{"smiles": "COCCO", "outcome": "inactive"}
{"smiles": "CC(C)(c1ccc(O)cc1)c1ccc(O)cc1", "outcome": "inactive"}
{"smiles": "c1ccc(Nc2ccccc2)cc1", "outcome": "inactive"}
{"smiles": "CCCN(CCC)C(=O)SCC", "outcome": "inactive"}
{"smiles": "CSC(=O)c1cccc2nnsc12", "outcome": "inactive"}
{"smiles": "CCOC(=O)C(C)Oc1ccc(Oc2cnc3cc(Cl)ccc3n2)cc1", "note": "(stereo not drawn)", "outcome": "inactive"}
{"smiles": "CCOC(=O)[C@H](C)Oc1ccc(Oc2nc3ccc(Cl)cc3o2)cc1", "outcome": "inactive"}
{"smiles": "CCCCOC(=O)[C@@H](C)Oc1ccc(Oc2ccc(C(F)(F)F)cn2)cc1", "outcome": "inactive"}
{"smiles": "CCCOC(=O)NCCCN(C)C", "outcome": "inactive"}
{"smiles": "CCCCOC(=O)C(C)Oc1ccc(Oc2ccc(C(F)(F)F)cn2)cc1", "note": "(stereo not drawn)", "outcome": "inactive"}
{"smiles": "CCOC(=O)NCCOc1ccc(Oc2ccccc2)cc1", "outcome": "inactive"}
